Bioassay records as filed in PubChem BioAssay.
Most compounds without a hit are left out; they make up all but 22% or so of the library.
CYP2C19 act: activators of human cytochrome P450 2C19. 96,000 tested, under 10 active. activation factor at 5 µM. P33261. recombinant CYP2C19, luciferin-H EGE luminescence; hits give high values; 0 = fully inhibited enzyme, 1 = untreated enzyme;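 active means activation factor of at least 2 at 5 µM in the primary screen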;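 further: 0 = wells with 2.5 mM tranylcypromine and 1 = vehicle-only wells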
Target sequence (P33261 whole entry, looked up): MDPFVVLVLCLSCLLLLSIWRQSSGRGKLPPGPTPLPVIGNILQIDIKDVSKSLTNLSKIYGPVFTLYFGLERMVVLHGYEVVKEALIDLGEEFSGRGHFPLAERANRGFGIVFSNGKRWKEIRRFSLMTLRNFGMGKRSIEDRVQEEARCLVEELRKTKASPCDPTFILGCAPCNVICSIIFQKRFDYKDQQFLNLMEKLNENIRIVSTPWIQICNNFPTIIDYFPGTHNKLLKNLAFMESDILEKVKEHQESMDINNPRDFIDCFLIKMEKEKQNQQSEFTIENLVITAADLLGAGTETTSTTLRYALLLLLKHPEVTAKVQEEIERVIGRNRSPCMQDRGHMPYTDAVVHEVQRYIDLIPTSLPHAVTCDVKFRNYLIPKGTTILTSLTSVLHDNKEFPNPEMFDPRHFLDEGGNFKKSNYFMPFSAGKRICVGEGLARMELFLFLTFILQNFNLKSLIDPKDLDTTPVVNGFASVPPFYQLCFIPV
E-sel TNF inh: TNF alpha driven E-selectin expression inhibition. HUVEC TNFa-induced E-selectin immunofluorescence, high content. AID 1246. inhibition, % at 2 µM. 120,000 tested, 0.71% active;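 active means inhibition above the batch mean plus 3 SD, and confirmed as a hit on visual image review, cut at about 43% in these data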;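 further: 0% = TNF-stimulated DMSO wells and 100% = unstimulated control wells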
CYP2C9 inhib: blocks human cytochrome P450 2C9 | P11712 | CYP2C9 Supersomes, luciferin-H conversion, luminescence | inhibition, % at 5 µM | 96,000 tested, 20% active | AID 777;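 active means blocking of liver enzyme CYP2C9 beyond about 50% at 5 µM, limit read from the data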
CYP2C19 inhib: blocks human cytochrome P450 2C19 | P33261 | CYP2C19 Supersomes, luciferin-H EGE luminescence, 30 min | inhibition, % at 5 µM | 96,000 tested, 21% active | AID 778;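 active means CYP2C19 inhibition above a set limit at 5 µM in the primary screen, cut at about 50% in these data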;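 further: plate controls were negative control wells for no effect and 2.5 mM tranylcypromine positive control for full effect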
CYP2C9 act: increases human cytochrome P450 2C9 activity. P11712. recombinant CYP2C9, luciferin-H conversion, luminescence; hits give high values; factor 1 = untreated enzyme, 0 = blocked. activation factor at 5 µM. 96,000 tested, 1.4% active;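 active means activation factor of 2 or more for CYP2C9 at a 5 µM dose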;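 further: 0 = sulfaphenazole-blocked wells and 1 = vehicle-only wells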
cytoskel mod: alters cytoskeleton assembly in HUVEC cells; HUVEC TNFa F-actin phalloidin imaging, high content; AID 836; inhibition, % at 2 µM; 91,000 tested, 0.18% active;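 active means inhibition above the batch mean plus 3 SD and confirmed as a hit by visual image inspection, cut at about 30% in these data, passing the limit was not always enough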
* hit, by the source's call.

O=C(CSCc1c(Cl)cccc1Cl)Nc1nccs1 was read as CYP2C19 act 0.8, E-sel TNF inh 10, CYP2C9 inhib 75*, CYP2C19 inhib 22, CYP2C9 act 0.2 and cytoskel mod 4.
`COC(=O)c1ccc(CSc2nc3c(c(=O)n2-c2ccc(Br)cc2)SCC3)o1` gave CYP2C19 act 0.1, E-sel TNF inh 5, CYP2C9 inhib 92*, CYP2C19 inhib 90*, CYP2C9 act 0.1 and cytoskel mod -6.
Screening COc1ccccc1/C=C(/C(=O)NCCCn1ccnc1)c1ccccc1 returned E-sel TNF inh -17.
Cc1cc(Cl)c(S(=O)(=O)N2CCSCC2)cc1OCC(=O)NC1CCCCC1 was read as CYP2C19 act 0.3, E-sel TNF inh 14, CYP2C9 inhib 57*, CYP2C19 inhib 66*, CYP2C9 act 0.4 and cytoskel mod -4.
O=S(=O)(NCCCCCNS(=O)(=O)c1ccc(F)cc1)c1ccc(F)cc1 was read as CYP2C19 act 0.5, E-sel TNF inh -17, CYP2C9 inhib 73*, CYP2C19 inhib 54*, CYP2C9 act 0.3 and cytoskel mod -10.
For COc1ccc(S(=O)(=O)NCc2csc(C)n2)cc1 the results were CYP2C19 act 0.5, E-sel TNF inh 18, CYP2C9 inhib -7, CYP2C19 inhib 46, CYP2C9 act 1.1 and cytoskel mod -2.
Cc1ccn2cc(CSc3ccccc3N)nc2c1 was read as CYP2C19 act 0.6, E-sel TNF inh 13, CYP2C9 inhib 19, CYP2C19 inhib 39, CYP2C9 act 0.8 and cytoskel mod -19.
`O=C(Nc1c[nH]c(=O)[nH]c1=O)c1ccc([N+](=O)[O-])cc1` gave E-sel TNF inh 7.
Screening O=C(/C=C/c1ccco1)OCc1nnc(-c2ccccc2)o1 returned E-sel TNF inh -20.
Screening CCOc1ccc(C2CC(c3ccc(OC)cc3)n3ncnc3N2)cc1 (configuration not stated) returned CYP2C19 act 0.9, E-sel TNF inh -74, CYP2C9 inhib 38, CYP2C19 inhib 6 and CYP2C9 act 0.6.
CCN(CC)S(=O)(=O)c1cc(C(=O)Nc2ccccc2C(=O)O)ccc1OC was read as CYP2C19 act 0.9, CYP2C9 inhib 86*, CYP2C19 inhib 13, CYP2C9 act 0.1 and cytoskel mod -35.
For CCOC(=O)N(C)c1ccc(C(O)(C(F)(F)F)C(F)(F)F)cc1 the results were CYP2C19 act 0.6, E-sel TNF inh -12, CYP2C9 inhib 47, CYP2C19 inhib 39, CYP2C9 act 0.5 and cytoskel mod 2.
`CC(=O)Nc1ccc(S(=O)(=O)NCc2ccc(C)cc2)cc1` gave CYP2C19 act 0.4, E-sel TNF inh 22, CYP2C9 inhib -5, CYP2C19 inhib 60*, CYP2C9 act 1 and cytoskel mod 2.
`CC(NC(=O)Nc1ccc(Cl)cc1)C(c1cccs1)N1CCOCC1` (configuration not stated) gave CYP2C19 act 0.3, E-sel TNF inh 9, CYP2C9 inhib 49, CYP2C19 inhib 68*, CYP2C9 act 0.5 and cytoskel mod -6.
For Cc1ccc(CCNC(=O)C2CCCN(S(=O)(=O)c3cccs3)C2)cc1 (configuration not stated) the results were CYP2C19 act 0.9, E-sel TNF inh 12, CYP2C9 inhib 72*, CYP2C19 inhib 13, CYP2C9 act 0.3 and cytoskel mod -2.
`CCN(CC)S(=O)(=O)c1cccc2c(N(C)C)cccc12` gave CYP2C19 act 0.4, E-sel TNF inh 18, CYP2C9 inhib -34, CYP2C19 inhib 57*, CYP2C9 act 1.3 and cytoskel mod -27.
`CC1=NNC(=O)C(CC(=O)Nc2ccc(Cl)c(Cl)c2)C1` (configuration not stated) gave E-sel TNF inh -8.
O=C(CCCOc1ccccc1)N1CCCCC1 was read as CYP2C19 act 0.4, E-sel TNF inh -3, CYP2C9 inhib 3, CYP2C19 inhib 56*, CYP2C9 act 1 and cytoskel mod -6.
`S=C(NCc1ccccn1)Nc1ccc(Cl)c(Cl)c1` gave CYP2C19 act 0.5, E-sel TNF inh -13, CYP2C9 inhib 25, CYP2C19 inhib 51*, CYP2C9 act 0.8 and cytoskel mod -32.
CS(=O)(=O)N(CC(=O)NCCSCc1cccc(Cl)c1)c1ccc2c(c1)OCO2 was read as CYP2C19 act 0.1, E-sel TNF inh -14, CYP2C9 inhib 82*, CYP2C19 inhib 88*, CYP2C9 act 0.2 and cytoskel mod -24.
Screening Cn1cccc1/C=N/n1c(-c2ccc(C(C)(C)C)cc2)n[nH]c1=S returned CYP2C19 act 1, E-sel TNF inh -42, CYP2C9 inhib 11, CYP2C19 inhib 2, CYP2C9 act 0.9 and cytoskel mod -10.
Screening CCOc1ccc(-n2c(SCc3ccc([N+](=O)[O-])cc3)nnc2-c2ccccc2)cc1 returned E-sel TNF inh 43.
Screening O=C(O)CNS(=O)(=O)c1ccc(Br)s1 returned CYP2C19 act 1.1, E-sel TNF inh -42, CYP2C9 inhib -8, CYP2C19 inhib -9 and CYP2C9 act 1.1.
Screening O=C1C=C(O)CC(c2ccco2)C1 (configuration not stated) returned E-sel TNF inh -46 and cytoskel mod -8.
`CN(C(=O)CSc1ncnc2scc(-c3ccccc3)c12)C1CCS(=O)(=O)C1` (configuration not stated) gave E-sel TNF inh -10.
COCCn1nnnc1CN1CCC(O)(c2cccc(C(F)(F)F)c2)CC1 was read as CYP2C19 act 0.7, E-sel TNF inh -24, CYP2C9 inhib 5, CYP2C19 inhib 32 and CYP2C9 act 0.9.
Screening Cc1cc(C)c2oc(-c3ccc(C)c(NC(=S)NC(=O)c4cccs4)c3)nc2c1 returned CYP2C19 act 0.9, E-sel TNF inh -17, CYP2C9 inhib 26, CYP2C19 inhib 8, CYP2C9 act 0.7 and cytoskel mod -7.
CCCCn1c(NC(=O)c2ccccc2)nc2ccccc21 was read as CYP2C19 act 0.4, E-sel TNF inh -9, CYP2C9 inhib 73*, CYP2C19 inhib 61*, CYP2C9 act 0.3 and cytoskel mod -4.
For Cc1cc(C)nc(NS(=O)(=O)c2ccc(NS(=O)(=O)c3ccccc3)cc2)n1 the results were CYP2C19 act 0.9, E-sel TNF inh 5, CYP2C9 inhib 26, CYP2C19 inhib 11, CYP2C9 act 0.7 and cytoskel mod -23.
For CC(C)NC(=O)COc1ccc(Cl)cc1Cl the results were CYP2C19 act 0.5, E-sel TNF inh 12, CYP2C9 inhib 10, CYP2C19 inhib 46, CYP2C9 act 0.9 and cytoskel mod -10.
